Data taken from the supplement of paper PMC10849652.
Targets with a hit are over-represented here; the source holds about 8,800 in all. About 0.5% of all pairs of compound and target were hits. A number with no mark means an inactive call.

Experiments:
Test in all cases: log2 fold change, soluble protein after heating vs DMSO (PISA); higher = thermal stabilisation; K562 lysate, 10 uM; active = over 0.2 and 3.5 SD of the protein, either way, in both replicates (recomputed)
vemurafenib = compound: CCCS(=O)(=O)Nc1ccc(F)c(C(=O)c2c[nH]c3ncc(-c4ccc(Cl)cc4)cc23)c1F [vemurafenib]
In short: (§1)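 Pellets of K562 cells were dounce-homogenised in PBS pH 7.4 with 1 mM MgCl2, and the crude extract was held at 1 mg/mL protein for a 30 min treatment with 10 μM compound. Aliquots were heated for 3 min over 48°C-58°C and pooled before NP-40 was added to 0.5% at 4°C. The supernatant from 21,000xg for 90 min was quantified by TMTpro 16plex LC-MS/MS with channel sums equalised. Values are reported from duplicates as log-two fold change in thermal stability relative to solvent controls.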

[1] = compound: CCCS(=O)(=O)Nc1ccc(F)c(C(=O)c2c[nH]c3ncc(Cl)cc23)c1F
In short: as §1

barasertib = compound: CCN(CCCOc1ccc2c(Nc3cc(CC(=O)Nc4cccc(F)c4)[nH]n3)ncnc2c1)CCOP(=O)(O)O [barasertib]
In short: as §1

[2] = compound: CC[C@@H]1C(=O)N(C)c2cnc(Nc3ccc(C(=O)NC4CCN(C)CC4)cc3OC)nc2N1C1CCCC1
In short: as §1

volasertib = compound: CC[C@@H]1C(=O)N(C)c2cnc(Nc3ccc(C(=O)N[C@H]4CC[C@H](N5CCN(CC6CC6)CC5)CC4)cc3OC)nc2N1C(C)C [volasertib]
In short: as §1

[3] = compound: CCn1c(C(=O)N(C2CC2)C2CC2)cc2c3c(ncn3C)c(Nc3cc(C)n(C)n3)nc21
In short: as §1

[4] = compound: CCn1cc(-c2ccnc3[nH]c(-c4cccc(CN(C)C)c4)cc23)c(-c2ccc(NC(=O)N(C)C)cc2)n1
In short: as §1

[5] = compound: CN1CCC(CNc2ccc3ncc(-c4cccc(OC(F)(F)F)c4)n3n2)CC1
In short: as §1

saracatinib = compound: CN1CCN(CCOc2cc(OC3CCOCC3)c3c(Nc4c(Cl)ccc5c4OCO5)ncnc3c2)CC1 [saracatinib]
In short: as §1

sotrastaurin = compound: CN1CCN(c2nc(C3=C(c4c[nH]c5ccccc45)C(=O)NC3=O)c3ccccc3n2)CC1 [sotrastaurin]
In short: as §1

Chain of UniProt Q9BV79 (Q9BV79 whole entry, looked up): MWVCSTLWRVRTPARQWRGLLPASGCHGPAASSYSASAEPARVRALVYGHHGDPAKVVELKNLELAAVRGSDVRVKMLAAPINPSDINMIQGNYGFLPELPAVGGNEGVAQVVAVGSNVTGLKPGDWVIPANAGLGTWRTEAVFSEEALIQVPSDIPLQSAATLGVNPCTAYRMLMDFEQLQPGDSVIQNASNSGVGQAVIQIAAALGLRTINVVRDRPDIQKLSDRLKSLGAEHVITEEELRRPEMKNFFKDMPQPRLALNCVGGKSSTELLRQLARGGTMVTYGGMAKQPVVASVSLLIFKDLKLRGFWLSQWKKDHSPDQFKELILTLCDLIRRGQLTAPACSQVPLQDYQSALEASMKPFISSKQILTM
Chain of UniProt P28838 (P28838 whole entry, looked up): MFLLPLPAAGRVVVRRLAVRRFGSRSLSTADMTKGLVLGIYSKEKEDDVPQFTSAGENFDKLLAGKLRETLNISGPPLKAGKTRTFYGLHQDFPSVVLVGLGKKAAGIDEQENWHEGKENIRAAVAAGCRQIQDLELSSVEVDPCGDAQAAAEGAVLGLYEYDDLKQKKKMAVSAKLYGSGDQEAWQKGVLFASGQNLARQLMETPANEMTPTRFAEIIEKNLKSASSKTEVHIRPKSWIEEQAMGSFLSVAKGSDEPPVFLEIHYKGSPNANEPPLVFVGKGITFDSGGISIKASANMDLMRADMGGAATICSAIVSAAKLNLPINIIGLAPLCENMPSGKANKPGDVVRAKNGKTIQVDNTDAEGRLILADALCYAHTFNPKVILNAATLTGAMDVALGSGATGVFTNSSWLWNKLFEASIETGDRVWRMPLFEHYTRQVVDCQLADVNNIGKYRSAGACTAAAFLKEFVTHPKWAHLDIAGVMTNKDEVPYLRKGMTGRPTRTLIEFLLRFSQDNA
Chain of UniProt Q9BTE3 (Q9BTE3 whole entry, looked up): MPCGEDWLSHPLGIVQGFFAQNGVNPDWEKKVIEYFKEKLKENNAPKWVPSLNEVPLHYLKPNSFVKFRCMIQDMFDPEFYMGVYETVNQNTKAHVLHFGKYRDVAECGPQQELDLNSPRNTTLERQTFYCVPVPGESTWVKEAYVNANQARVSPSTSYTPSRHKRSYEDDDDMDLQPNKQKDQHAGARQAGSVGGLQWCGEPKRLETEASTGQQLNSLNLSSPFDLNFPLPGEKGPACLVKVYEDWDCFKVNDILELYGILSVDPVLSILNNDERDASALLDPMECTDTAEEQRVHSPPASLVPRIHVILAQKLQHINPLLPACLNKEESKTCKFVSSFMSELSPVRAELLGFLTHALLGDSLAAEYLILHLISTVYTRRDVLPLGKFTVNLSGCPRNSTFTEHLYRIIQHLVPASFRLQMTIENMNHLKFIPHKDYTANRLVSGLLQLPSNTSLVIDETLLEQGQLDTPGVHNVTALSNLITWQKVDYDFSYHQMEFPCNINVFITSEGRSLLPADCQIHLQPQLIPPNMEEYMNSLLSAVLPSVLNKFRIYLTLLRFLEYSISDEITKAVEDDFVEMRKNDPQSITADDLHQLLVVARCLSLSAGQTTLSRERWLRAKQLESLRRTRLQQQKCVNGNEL
Chain of UniProt Q9Y6X9 (Q9Y6X9 whole entry, looked up): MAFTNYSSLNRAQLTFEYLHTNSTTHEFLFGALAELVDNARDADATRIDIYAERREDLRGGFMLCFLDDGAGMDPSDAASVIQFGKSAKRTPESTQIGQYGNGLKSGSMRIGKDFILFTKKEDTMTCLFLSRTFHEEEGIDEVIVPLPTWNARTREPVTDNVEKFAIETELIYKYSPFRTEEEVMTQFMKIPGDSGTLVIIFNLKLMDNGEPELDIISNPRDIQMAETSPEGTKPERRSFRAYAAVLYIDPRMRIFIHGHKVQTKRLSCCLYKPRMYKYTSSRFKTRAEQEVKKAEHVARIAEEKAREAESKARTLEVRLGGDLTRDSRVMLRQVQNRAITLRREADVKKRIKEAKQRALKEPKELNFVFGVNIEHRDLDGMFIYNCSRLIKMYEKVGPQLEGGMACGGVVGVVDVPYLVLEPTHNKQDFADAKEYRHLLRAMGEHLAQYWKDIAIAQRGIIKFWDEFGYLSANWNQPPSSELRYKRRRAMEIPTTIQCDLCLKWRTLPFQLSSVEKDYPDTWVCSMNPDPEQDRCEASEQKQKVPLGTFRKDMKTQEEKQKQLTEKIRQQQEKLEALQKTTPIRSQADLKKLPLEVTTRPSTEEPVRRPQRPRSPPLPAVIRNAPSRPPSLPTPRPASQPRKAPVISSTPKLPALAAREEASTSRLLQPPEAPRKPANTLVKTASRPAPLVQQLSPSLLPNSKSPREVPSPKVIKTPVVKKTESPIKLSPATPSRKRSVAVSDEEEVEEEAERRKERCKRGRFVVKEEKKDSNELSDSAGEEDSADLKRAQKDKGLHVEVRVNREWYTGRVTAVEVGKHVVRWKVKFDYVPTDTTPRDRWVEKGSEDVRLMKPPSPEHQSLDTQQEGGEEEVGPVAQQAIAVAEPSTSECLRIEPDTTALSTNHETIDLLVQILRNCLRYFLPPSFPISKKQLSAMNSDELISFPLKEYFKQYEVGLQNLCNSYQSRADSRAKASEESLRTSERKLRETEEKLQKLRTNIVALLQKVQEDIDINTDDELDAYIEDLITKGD
Chain of UniProt Q14807 (Q14807 whole entry, looked up): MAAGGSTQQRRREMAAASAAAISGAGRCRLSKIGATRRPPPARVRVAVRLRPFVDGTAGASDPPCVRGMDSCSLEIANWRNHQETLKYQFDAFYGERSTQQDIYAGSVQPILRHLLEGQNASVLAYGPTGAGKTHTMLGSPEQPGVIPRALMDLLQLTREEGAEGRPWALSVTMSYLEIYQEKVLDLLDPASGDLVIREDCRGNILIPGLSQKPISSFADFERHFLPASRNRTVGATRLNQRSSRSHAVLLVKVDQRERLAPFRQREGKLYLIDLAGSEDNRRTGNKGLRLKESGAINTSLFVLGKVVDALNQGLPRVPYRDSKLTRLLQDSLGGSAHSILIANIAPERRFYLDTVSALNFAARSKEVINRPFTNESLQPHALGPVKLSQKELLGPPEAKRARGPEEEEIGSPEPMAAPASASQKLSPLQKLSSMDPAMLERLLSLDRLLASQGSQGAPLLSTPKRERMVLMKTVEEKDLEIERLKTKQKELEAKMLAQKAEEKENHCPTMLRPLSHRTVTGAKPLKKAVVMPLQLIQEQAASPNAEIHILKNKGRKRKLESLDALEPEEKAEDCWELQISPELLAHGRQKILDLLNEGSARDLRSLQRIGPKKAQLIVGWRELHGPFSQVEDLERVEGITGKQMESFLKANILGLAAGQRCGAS
Chain of UniProt Q9H6V9 (Q9H6V9 whole entry, looked up): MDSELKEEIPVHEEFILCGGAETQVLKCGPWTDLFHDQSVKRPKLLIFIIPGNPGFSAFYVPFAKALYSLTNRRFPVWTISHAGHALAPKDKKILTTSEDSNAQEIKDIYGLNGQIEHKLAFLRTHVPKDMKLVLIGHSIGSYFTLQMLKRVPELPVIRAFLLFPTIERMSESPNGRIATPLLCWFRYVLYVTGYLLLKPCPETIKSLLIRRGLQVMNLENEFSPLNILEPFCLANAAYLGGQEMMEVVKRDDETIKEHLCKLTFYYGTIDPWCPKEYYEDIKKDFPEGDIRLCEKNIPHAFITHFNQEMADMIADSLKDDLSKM
Chain of UniProt Q9NVC6 (Q9NVC6 whole entry, looked up): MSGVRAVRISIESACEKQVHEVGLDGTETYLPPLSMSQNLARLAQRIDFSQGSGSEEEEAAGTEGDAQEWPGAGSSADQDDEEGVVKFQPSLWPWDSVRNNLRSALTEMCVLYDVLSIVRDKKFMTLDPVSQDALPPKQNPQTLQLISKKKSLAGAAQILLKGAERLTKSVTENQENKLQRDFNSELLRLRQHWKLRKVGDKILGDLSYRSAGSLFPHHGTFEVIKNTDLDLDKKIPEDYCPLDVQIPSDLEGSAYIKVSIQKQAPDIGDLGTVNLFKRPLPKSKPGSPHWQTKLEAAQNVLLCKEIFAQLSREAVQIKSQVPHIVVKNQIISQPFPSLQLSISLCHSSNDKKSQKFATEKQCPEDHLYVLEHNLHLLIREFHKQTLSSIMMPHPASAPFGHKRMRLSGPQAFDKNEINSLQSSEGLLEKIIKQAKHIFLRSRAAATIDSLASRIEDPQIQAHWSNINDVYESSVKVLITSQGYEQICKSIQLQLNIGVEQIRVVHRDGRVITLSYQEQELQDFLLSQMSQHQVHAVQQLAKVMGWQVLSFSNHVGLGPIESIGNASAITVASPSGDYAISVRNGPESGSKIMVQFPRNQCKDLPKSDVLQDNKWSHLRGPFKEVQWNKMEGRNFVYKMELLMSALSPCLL
Chain of UniProt Q68D91 (Q68D91 whole entry, looked up): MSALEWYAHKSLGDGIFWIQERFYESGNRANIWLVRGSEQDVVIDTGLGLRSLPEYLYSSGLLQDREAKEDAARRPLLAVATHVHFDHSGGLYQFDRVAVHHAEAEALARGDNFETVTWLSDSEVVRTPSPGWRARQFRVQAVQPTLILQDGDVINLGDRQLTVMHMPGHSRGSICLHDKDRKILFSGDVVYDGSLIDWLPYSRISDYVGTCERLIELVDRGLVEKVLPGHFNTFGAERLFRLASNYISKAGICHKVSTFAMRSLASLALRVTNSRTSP
Chain of UniProt P45985 (P45985 whole entry, looked up): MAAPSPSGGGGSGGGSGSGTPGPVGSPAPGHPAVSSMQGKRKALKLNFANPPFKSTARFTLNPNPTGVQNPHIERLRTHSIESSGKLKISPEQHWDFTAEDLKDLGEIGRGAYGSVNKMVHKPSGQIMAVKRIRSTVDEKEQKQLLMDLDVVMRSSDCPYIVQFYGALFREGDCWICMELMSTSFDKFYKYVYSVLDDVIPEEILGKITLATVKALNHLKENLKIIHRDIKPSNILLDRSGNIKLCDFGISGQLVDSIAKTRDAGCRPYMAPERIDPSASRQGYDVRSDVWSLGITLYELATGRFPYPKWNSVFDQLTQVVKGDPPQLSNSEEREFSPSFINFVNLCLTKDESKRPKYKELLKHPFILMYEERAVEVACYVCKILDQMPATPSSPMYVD

Target | log2 fold change (vemurafenib) | log2 fold change [1] | log2 fold change (barasertib) | log2 fold change [2] | log2 fold change (volasertib) | log2 fold change [3] | log2 fold change [4] | log2 fold change [5] | log2 fold change (saracatinib) | log2 fold change (sotrastaurin)
KNOP1 (UniProt Q1ED39) | -0.285 | 0.026 | -0.014 | 0.315 | 0.056 | -0.161 | 0.016 | 0.012 | -0.029 | -0.063
MAP4 (UniProt E7EVA0) | -0.019 | 0.01 | 0.04 | 0.125 | -0.021 | -0.141 | -0.024 | 0.029 | 0.024 | -0.008
LZTR1 (UniProt Q8N653) | 0.026 | -0.118 | 0.081 | 0.002 | -0.125 | -0.012 | 0 | -0.047 | -0.031 | 0.065
KNL1 (UniProt Q8NG31) | -0.031 | 0.064 | 0.011 | -0.015 | -0.044 | -0.012 | 0.015 | 0 | 0.006 | 0.025
MAP2K4 isoform 2 (UniProt P45985) | 0.601 (active) | 0.243 | 0.09 | -0.127 | -0.01 | 0.04 | 0.936 (active) | -0.063 | -0.063 | 0.002
MCMBP (UniProt Q9BTE3) | -0.029 | 0.019 | -0.007 | 0.006 | -0.026 | 0.043 | 0.035 | -0.032 | 0.02 | 0.015
MORC2 (UniProt Q9Y6X9) | 0.049 | 0.01 | 0.054 | 0.022 | 0.002 | -0.006 | -0.041 | 0.008 | 0.042 | 0.037
MED17 (UniProt Q9NVC6) | 0.028 | 0.007 | 0.004 | -0.023 | -0.02 | 0.002 | -0.037 | 0.013 | 0.01 | 0.031
MRPL46 (UniProt Q9H2W6) | 0.058 | -0.001 | -0.015 | 0.115 | 0.044 | 0.064 | 0.523 (active) | -0.029 | 0.024 | 0.032
MAP1S (UniProt Q66K74) | -0.004 | 0.041 | 0.002 | -0.035 | -0.024 | -0.01 | -0.056 | -0.022 | 0.038 | 0.037
MPI (UniProt P34949) | 0.013 | 0.007 | 0.008 | 0.014 | -0.02 | -0.011 | 0.149 | -0.067 | -0.028 | 0.025
LBR (UniProt Q14739) | 0.012 | 0.008 | 0.041 | 0.014 | 0.156 | 0.052 | 0.117 | -0.22 | 0.064 | 0.048
MBLAC2 (UniProt Q68D91) | -0.069 | -0.006 | 0.013 | -0.042 | 0.002 | 0.008 | 0.036 | 0.078 | -0.042 | 0.016
MLH1 (UniProt P40692) | 0.042 | -0.039 | 0.014 | 0.013 | -0.002 | 0.014 | -0.029 | -0.023 | 0.051 | 0.02
MFF isoform 2 (UniProt Q9GZY8) | 0.019 | 0.027 | 0.027 | 0.032 | -0.014 | 0.035 | -0.234 (active) | 0.036 | 0.011 | -0.044
LIMK1 (UniProt P53667) | 0.234 | 0.179 | 0.007 | -0.195 | -0.215 | 0.108 | -0.104 | -0.028 | -0.022 | -0.15
LRRC40 (UniProt Q9H9A6) | 0.004 | 0.015 | 0.034 | -0.024 | -0.011 | 0.018 | 0.052 | -0.052 | 0 | 0.021
LSG1 (UniProt Q9H089) | -0.056 | 0.046 | 0.037 | -0.084 | -0.065 | -0.01 | -0.124 | 0.064 | 0.043 | 0.024
LDAH isoform 2 (UniProt Q9H6V9) | 0.077 | 0.125 | 0.018 | 0.003 | -0.036 | -0.004 | -0.013 | -0.018 | 0.016 | -0.01
MAP4 (UniProt P27816) | 0.01 | -0.017 | -0.016 | 0.064 | 0.033 | -0.022 | -0.042 | 0.036 | -0.009 | -0.027
KLC4 isoform 3 (UniProt Q9NSK0) | -0.038 | 0.02 | -0.008 | 0.038 | -0.029 | 0.052 | 0.011 | -0.018 | -0.012 | 0.003
MECR (UniProt Q9BV79) | 0.055 | 0.035 | 0.008 | -0.05 | -0.008 | 0.004 | -0.043 | 0.023 | 0.095 | -0.007
LAP3 (UniProt P28838) | 0.107 | 0.024 | -0.002 | 0.195 | 0.054 | -0.095 | -0.495 (active) | 0.36 (active) | 0.082 | 0.042
MRPL12 (UniProt P52815) | 0.01 | -0.026 | 0.181 | 0.036 | 0.103 | -0.019 | -0.412 (active) | -0.032 | 0.004 | 0.015
MORC3 (UniProt Q14149) | 0.025 | 0.01 | 0.019 | -0.03 | -0.077 | 0.007 | -0.007 | -0.055 | 0.004 | 0.006
LYN (UniProt P07948) | 0.285 | 0.05 | 0.258 | -0.067 | -0.134 | 0.004 | -0.012 | 0.233 | 0.605 | -0.045
MED13L (UniProt Q71F56) | -0.043 | -0.012 | 0.028 | 0.01 | -0.058 | 0.038 | -0.023 | 0.064 | -0.037 | -0.018
LY6E (UniProt Q16553) | 0.068 | 0.026 | -0.02 | -0.055 | 0.022 | – | -1.86 (active) | 0.533 | – | –
MMS22L (UniProt Q6ZRQ5) | -0.044 | 0.013 | 0.083 | -0.182 | -0.119 | – | 0.077 | -0.083 | 0.092 | 0.012
KIF22 (UniProt Q14807) | -0.043 | -0.049 | 0.009 | 0.088 | 0.075 | -0.189 | -0.157 | 0.308 | 0.036 | -0.084
